According to PubChem BioAssay AID1321 (The Scripps Research Institute Molecular Screening Center, 2008):
The whole screen tested about 220,000 compounds, of which about 2,600 (1.2%) were called active. The sample as a whole holds a higher share of actives than the screen did. Values without a mark were called inactive.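 The calls were made as follows: active = activation above the mean of all tested compounds plus 3 SD, set per screening run (cut at about 8.8% in these data); inactive = the rest.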

These molecules were tested against Wee1-like protein kinase (Homo sapiens) (UniProt P30291) (assay: Wee1 degradation inhibitors, primary screen, cell-based, HeLa, Wee1K328M-luciferase, luminescence (AID 1321;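 also: cells exposed to compound for 20 h before luminescence read; 0% = DMSO alone and 100% = MG132 at 30 µM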)). Details: HeLa Luc-Wee1K328M stability, at 5 µM, stronger effect = higher value.

Row | SMILES | activation
1 | NC(=O)Nc1cccc(C(F)(F)F)c1 | 0.59%
2 | CN(C)CC1CCCCC1=O (stereo not given) | -1.81%
3 | O=c1[nH]c(=O)n(Cc2ccccc2)c(O)c1/C=N/Nc1c(F)c(F)c(F)c(F)c1F | -0.63%
4 | O=C(N/N=C/c1c(O)n(Cc2ccccc2)c(=O)[nH]c1=O)c1ccccc1 | 16.4% (active)
5 | CCCCC(=O)N/N=C/c1c(O)n(-c2ccccc2)c(=O)[nH]c1=O | -2.55%
